Results on five compounds are retold here after PubChem BioAssay (NCI).

Values joined by “and” are separate entries in the source; they are usually repeats but may differ in a detail not shown here. Equal entries are not always repeated. The panel holds about 83,000 compounds, 20% with a hit somewhere; the sample as a whole holds those more often.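 Step 1: grow cells in 96-well plates. Step 2: add test compound at a single concentration. Step 3: incubate 48 h. Step 4: record percent growth.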 Active and inactive are the calls of the source. Rule for the calls: active = growth percent below 10; inactive = the rest.

Holding throughout (experiment): NCI-60 one-dose screen, 48 h (100 = growth as untreated, 0 = no growth, -100 = all killed)
For one experiment, the system named is NCI-H226 lung. As to conditions: 10 µM.
A further experiment deals with NCI-H322M lung. Conditions: 10 µM.
The next experiment deals with HOP-62 NSCLC. As to conditions: 10 µM.
The subject of a further experiment is NCI-H460 lung. Conditions: 10 µM.
The subject of the next experiment is A549/ATCC NSCLC. Conditions: 10 µM.
A further experiment has as its system 786-0 renal. As to conditions: 10 µM.
The subject of another experiment is COLO 205 colon. As to conditions: 10 µM.
The test system of the next experiment is DU-145 prostate. As to conditions: 10 µM.
A further experiment deals with SF-268 CNS. As to conditions: 10 µM.
In a further experiment the test system is SF-295 CNS. As to conditions: 10 µM.
The subject of a further experiment is SF-539 CNS. Conditions: 10 µM.
Another experiment concerns HCT-15 colon. As to conditions: 10 µM.
Another experiment relates to HT29 colon. Conditions: 10 µM.
A further experiment relates to SNB-75 CNS. Conditions: 10 µM.
The next experiment relates to SNB-19 CNS. Conditions: 10 µM.
The subject of a further experiment is PC-3 prostate. Conditions: 10 µM.
The subject of a further experiment is EKVX NSCLC. As to conditions: 10 µM.
The subject of the next experiment is UO-31 renal. As to conditions: 10 µM.
The next experiment relates to ACHN renal. As to conditions: 10 µM.
The subject of another experiment is HL-60(TB) leukemia. Conditions: 10 µM unless noted.

Turning to `COc1cc2c(cc1OC)[C@@H]1N(CC2)C(=O)c2ccccc2[C@@]1(C)C(=O)O`, the growth in the experiment with NCI-H226 lung was 111% (inactive); in the experiment on NCI-H322M lung, 102% (inactive); in the experiment on HOP-62 NSCLC, 108% (inactive); in the experiment with NCI-H460 lung, 109% (inactive); with A549/ATCC NSCLC, 111% (inactive); with 786-0 renal, 99.9% (inactive). Besides, the growth is 115% (inactive) in the experiment with COLO 205 colon; 110% (inactive) in the experiment with DU-145 prostate; 110% (inactive) in the experiment with SF-268 CNS; 101% (inactive) with SF-295 CNS; 105% (inactive) with SF-539 CNS; 101% (inactive) in the experiment on HCT-15 colon. The growth in the experiment with HT29 colon was 107% (inactive); in the experiment with SNB-75 CNS it was 108% (inactive); with SNB-19 CNS, 98.4% (inactive); in the experiment with PC-3 prostate it was 104% (inactive); with EKVX NSCLC, 103% (inactive); in the experiment with UO-31 renal, 97.3% (inactive). In addition, the growth in the experiment with ACHN renal was 110% (inactive); in the experiment on HL-60(TB) leukemia, 104% (inactive).

As to `CN1C(=O)[C@]23SSC1(C)C(=O)N2[C@H]1Nc2ccccc2C1([C@@]12c4ccccc4N[C@@H]1N1C(=O)C4(C)SS[C@]1(C(=O)N4C)[C@H]2O)[C@@H]3O` (stereo not given in full), the growth in the experiment on NCI-H226 lung is -96.6% (active); in the experiment with NCI-H322M lung it was -74.2% (active); in the experiment with HOP-62 NSCLC it was -91% (active); in the experiment with NCI-H460 lung it was -87.4% (active); with A549/ATCC NSCLC it was -86.9% (active); with 786-0 renal it was -99.1% (active). Also, the growth with COLO 205 colon is -88.9% (active); with DU-145 prostate, -94.1% (active); in the experiment with SF-268 CNS, -86.5% (active); in the experiment on SF-295 CNS, -80.2% (active); in the experiment on SF-539 CNS it was -91.3% (active); in the experiment with HCT-15 colon, -45.4% (active). Also, the growth in the experiment with HT29 colon was -66.7% (active); in the experiment on SNB-75 CNS it was -85.8% (active); in the experiment with SNB-19 CNS, -99.4% (active); in the experiment on PC-3 prostate, -79.9% (active); with EKVX NSCLC it was -97.4% (active); with UO-31 renal, -100% (active). In addition, the growth in the experiment with ACHN renal is -98.8% (active); in the experiment on HL-60(TB) leukemia, -19.4% (active).

On to `C=C1[C@@H](C)C2[C@H](Cc3ccccc3)NC(=O)[C@]23[C@H](OC(C)=O)/C=C/[C@@](C)(O)C(=O)[C@@H](C)C/C=C/[C@H]3[C@@H]1O` (stereo not given in full), for which the growth is 53.4% (inactive) with NCI-H226 lung; 87.9% (inactive) with NCI-H322M lung; 9.38% (active) with HOP-62 NSCLC; 26.3% (inactive) in the experiment on NCI-H460 lung; 22.7% (inactive) with A549/ATCC NSCLC; 28.8% (inactive) with 786-0 renal. Further, the growth with COLO 205 colon was 35% (inactive); with DU-145 prostate, 48% (inactive); with SF-268 CNS, 34.5% (inactive); with SF-295 CNS it was 51.4% (inactive); in the experiment with SF-539 CNS, 24% (inactive); in the experiment with HCT-15 colon, 45.8% (inactive). In addition, the growth with HT29 colon is 11.8% (inactive); in the experiment with SNB-75 CNS, -10.7% (active); in the experiment with SNB-19 CNS it was 50.4% (inactive); in the experiment with PC-3 prostate, 69.4% (inactive); in the experiment on EKVX NSCLC, 50.5% (inactive); in the experiment with UO-31 renal, -14.6% (active). Further, the values for the growth in the experiment with ACHN renal and in the experiment on HL-60(TB) leukemia were 41.9% (inactive) and 31.7% (inactive), respectively.

Consider `C/C=C/CC(C)C(O)[C@H](NC(=O)[C@@H]1CCCN1C(=O)C(C)(C)NC(=O)CCCCCCCCC)C(=O)N[C@@](C)(CC)C(=O)N[C@@H](CCC(N)=O)C(=O)N[C@H](CCC(N)=O)C(=O)NC(C)(C)C(=O)NC(C)(C)C(=O)N[C@@H](CCC(N)=O)C(=O)N[C@H](CC(C)C)C(=O)N[C@H](CO)CC(C)C` (stereo not given in full), for which the growth is -0.538% (active) and 75.5% (inactive) with NCI-H226 lung; 31% (inactive) and 67.6% (inactive) with NCI-H322M lung; -12.3% (active) and 28.3% (inactive) in the experiment with HOP-62 NSCLC; -56.6% (active) and 12.7% (inactive) in the experiment with NCI-H460 lung; 78.8% (inactive) and 99.8% (inactive) in the experiment on A549/ATCC NSCLC; -39.5% (active) and 25.2% (inactive) in the experiment with 786-0 renal. In addition, the growth is -10.4% (active) and 50.9% (inactive) in the experiment with COLO 205 colon; -94.5% (active) and -42.1% (active) in the experiment on DU-145 prostate; -77% (active) and 4.8% (active) in the experiment with SF-268 CNS; -64.6% (active) and -30.2% (active) with SF-295 CNS; -69.3% (active) and 12% (inactive) in the experiment with SF-539 CNS; 38% (inactive) and 89.3% (inactive) in the experiment with HCT-15 colon. Moreover, the growth was 58.1% (inactive) and 90.2% (inactive) in the experiment with HT29 colon; -55.9% (active) and -38.8% (active) with SNB-75 CNS; -28.9% (active) and 35.2% (inactive) in the experiment with SNB-19 CNS; 21.4% (inactive) and 32.4% (inactive) in the experiment with PC-3 prostate; 0.155% (active) and 23% (inactive) in the experiment on EKVX NSCLC; 39.1% (inactive) and 62.6% (inactive) with UO-31 renal. Moreover, the growth in the experiment with ACHN renal is 40.3% (inactive) and 68.4% (inactive); in the experiment with HL-60(TB) leukemia, 1.3% (active) and 79.5% (inactive).

Take `CCCCCCCCCC(=O)N[C@@](C)(CC)C(=O)N1CCC[C@H]1C(=O)N[C@@H](CC(C)C)C(=O)N[C@@](C)(CC)C(=O)N[C@@H](CCC(N)=O)C(=O)N[C@H](CCC(N)=O)C(=O)NC(C)(C)C(=O)NC(C)(C)C(=O)N[C@@H](CCC(N)=O)C(=O)N[C@H](CC(C)C)C(=O)N[C@H](CO)CC(C)C`: the growth in the experiment with NCI-H226 lung is -71.9% (active) and -72.7% (active); in the experiment with NCI-H322M lung, -94.9% (active) and -60.9% (active); in the experiment on HOP-62 NSCLC, -74.3% (active) and -67.3% (active); in the experiment with NCI-H460 lung it was -77.3% (active) and -76.8% (active); in the experiment on A549/ATCC NSCLC, -48.6% (active) and -38% (active); in the experiment with 786-0 renal, -78.5% (active) and -80.4% (active). In addition, the growth with COLO 205 colon was -63.2% (active) and -52.1% (active); with DU-145 prostate it was -99.1% (active) and -81.9% (active); in the experiment with SF-268 CNS, -80.5% (active) and -64.9% (active); in the experiment on SF-295 CNS, -91.7% (active) and -90.9% (active); with SF-539 CNS it was -97.2% (active) and -100% (active); in the experiment on HCT-15 colon it was -77.8% (active) and -78.1% (active). Besides, the growth with HT29 colon was -40.3% (active) and -67.2% (active); in the experiment on SNB-75 CNS, -90.8% (active) and -96.3% (active); in the experiment with SNB-19 CNS, -93.9% (active) and -99.6% (active); in the experiment with PC-3 prostate it was -87.2% (active) and -63.7% (active); in the experiment on EKVX NSCLC it was -86.7% (active) and -89.1% (active); with UO-31 renal, -96.4% (active) and -89.3% (active). Besides, the growth in the experiment on ACHN renal was -93% (active) and -98.4% (active); with HL-60(TB) leukemia it was -61.8% (active) and -23.6% (active).
